Bioassay records deposited in PubChem BioAssay by several laboratories.
SMARCA2 activ – SMARCA2 function activation, primary screen; MG213 cells, MMTV-luciferase reporter, dexamethasone, overnight; activation, % at 9.1 µM; 1% of 370,000 active; AID 652017; in the data active means activation above about 7.8%;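 further: 0% = vehicle wells and 100% = reference activator wells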
MsrA inhibitor – inhibits bovine methionine sulfoxide reductase A; AID 651718; inhibition, % at 15.5 µM; purified bovine MsrA, absorbance read-out; 0.75% of 360,000 active; in the data active means inhibition above about 4.5%;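 further: 0% = vehicle wells with enzyme and 100% = reference inhibitor wells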
MsrA act – activates bovine MsrA enzyme; activation, % at 10.6 µM; 0.3% of 360,000 active; purified bovine MsrA, absorbance read-out; AID 602163; in the data active means activation above about 7.5%;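 further: 0% = vehicle and 100% = reference activator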
ABCB6 inh 2 – human ABCB6 transporter inhibition; AID 602162; fluorescence ratio to DMSO, % at 10 µM; Q9NP58; K562-ABCB6 porphyrin accumulation, flow cytometry, 1 h; active compounds read low; 0.19% of 360,000 active;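 active means fluorescence ratio to DMSO below 75%, the collection mean minus 3 SD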;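 further: signal is porphyrin accumulated inside mitochondria; 100% equals median channel fluorescence of DMSO control wells; lower ratio means ABCB6 inhibition with less porphyrin fluorescence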
Target sequence (Q9NP58 whole entry, looked up): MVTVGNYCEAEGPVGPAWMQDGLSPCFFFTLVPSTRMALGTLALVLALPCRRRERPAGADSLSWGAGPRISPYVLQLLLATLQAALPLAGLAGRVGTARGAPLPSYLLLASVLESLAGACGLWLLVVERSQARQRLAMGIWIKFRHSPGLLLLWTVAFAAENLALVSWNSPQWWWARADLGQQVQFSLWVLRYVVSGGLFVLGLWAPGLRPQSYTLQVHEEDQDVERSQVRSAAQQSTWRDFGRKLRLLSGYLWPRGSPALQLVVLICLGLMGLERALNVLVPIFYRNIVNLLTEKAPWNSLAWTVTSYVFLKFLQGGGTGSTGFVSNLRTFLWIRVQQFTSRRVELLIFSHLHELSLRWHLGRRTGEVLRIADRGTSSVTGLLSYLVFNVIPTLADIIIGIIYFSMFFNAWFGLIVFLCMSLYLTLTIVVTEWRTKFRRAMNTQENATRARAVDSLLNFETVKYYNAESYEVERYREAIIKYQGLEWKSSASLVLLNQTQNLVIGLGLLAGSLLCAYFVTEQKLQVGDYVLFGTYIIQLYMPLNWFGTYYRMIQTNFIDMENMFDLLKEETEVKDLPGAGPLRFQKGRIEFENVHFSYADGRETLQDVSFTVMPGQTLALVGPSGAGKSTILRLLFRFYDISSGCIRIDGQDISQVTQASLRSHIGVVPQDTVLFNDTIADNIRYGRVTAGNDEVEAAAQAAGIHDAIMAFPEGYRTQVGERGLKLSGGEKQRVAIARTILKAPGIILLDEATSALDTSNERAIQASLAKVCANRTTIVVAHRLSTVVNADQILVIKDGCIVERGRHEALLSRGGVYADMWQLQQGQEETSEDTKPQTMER
The depositor's hits bear a star; · = no result given; ! = a repeat was not active. Sampled rows, rich in hits. Any-hit rate of the full collection: about 2.1%.

SMILES	SMARCA2 activ	MsrA inhibitor	MsrA act	ABCB6 inh 2
C=CCN1C(=O)[C@@H](CC(=O)NCCCN2CCCC2=O)[C@]2(C(=O)OCC)CCCCC/C=C/12	-2	·	·	·
CCOC(=O)N1CCN(C(=O)c2ccc3nc4ccc(Cl)cc4c(=O)n3c2)CC1	-3	1	-2	92
Cn1c(=O)c2cc(S(=O)(=O)N3CCN(Cc4ccccc4)CC3)ccc2n(C)c1=O	-4	·	·	·
O=C(CNc1cccc2ccccc12)N/N=C/c1ccc(C(=O)O)cc1	-1	1	-5	98
COc1cc(/C=N/NC(=O)c2ccc(CN3c4cccc5cccc(c45)S3(=O)=O)cc2)cc(OC)c1O	-2	4.6*	-11	93
CC(C)CN1CN2Cc3ccccc3C2CS1(=O)=O (centres undefined)	3	·	·	·
Cc1ccc2nc(-c3ccc(NC(=O)COC(=O)c4ccc(Br)o4)cc3)sc2c1	9.3*	1	-5	95
O=C(CCNc1ccc(F)cc1)c1cccc([N+](=O)[O-])c1	2	0	3	97
Cc1nccn1S(=O)(=O)c1ccc(Br)cc1Br	3	5.5*	0	93
CC1CCN(S(=O)(=O)c2ccc(Cl)cc2Br)CC1	-4	8.8*	-4	76
Cc1ccc(C)c(N2CCN(C(=O)CCS(=O)(=O)c3ccc4c(c3)CCN4C(=O)C3CC3)CC2)c1	7.9*	0	-2	93
O=C(NCCc1ccccc1)Nc1ccc2c(c1)OCO2	7.8*	-2	-3	98
Cc1ccc(-c2cc(C(=O)NN=Cc3cccc(OCc4ccccc4)c3)[nH]n2)cc1C	-3	·	·	·
Cc1cccc(NC(=O)c2cccnc2)c1	7.8*	0	-3	108
Cn1cccc1-c1nc2ccc(NC(=O)c3ccco3)cc2[nH]1	-3	7.3*	-1	119
Cc1ccc(S(=O)(=O)c2ccc([N+](=O)[O-])o2)cc1	-12	1	4	50*
COC(=O)/C=C1\Nc2ccc(Cl)cc2C(=O)NC1=O	0	0	·	·
O=C(CN1CCN(c2nc(-c3ccccc3)cs2)CC1)Nc1ccc(Cl)cc1	-2	·	·	·
NC(N)=NS(=O)(=O)c1ccc(N/C=C/C(=O)c2ccc(Cl)c(Cl)c2)cc1	-3	2	-2	100
Cc1cc(N2CCN(C(=O)Oc3ccc(-c4ccccc4)cc3)CC2)c2ccccc2n1	-4	·	·	·
COc1cc(NC(=O)c2ccc(N)nc2)cc(C(=O)Nc2cccc(C(F)(F)F)c2)c1	7.9*!	1	-3	96
Cc1ccc(-c2n[nH]c(Cc3ccccc3)n2)cc1	7.9*	-1	-5	106
NC(=O)COc1c(-c2ccco2)oc2ccccc2c1=O	1	4.6*	-8	97
CCC(=O)OC1(C)C(=O)C2=COC(c3ccc(OC)cc3)=CC2=C(Br)C1=O (centres undefined)	2	1	10*	95
CCC(C)[C@@H](C(=O)OC)N(Cc1cn(Cc2ccccc2)nn1)S(=O)(=O)c1ccccc1Br (some centres undefined)	-3	·	·	·
SMILES	SMARCA2 activ	MsrA inhibitor	MsrA act	ABCB6 inh 2
O=C(NCC1COc2ccccc2O1)c1ccc(NC(=O)c2c(Cl)cccc2Cl)cc1 (centres undefined)	-6	·	·	·
CCN(CC)c1ccc(N=Cc2ccc(N(CC)CC)cc2O)cc1	-1	4.6*	1	581
Cc1cccc(C2=NN(c3ccccc3)[C@@H](C(=O)N3CCOC3=O)[C@@H]2c2ccc([N+](=O)[O-])cc2)c1	-1	5.5*	-2	96
CCCCCNC(=O)C(c1ccc(-c2ccccc2)cc1)n1c(=O)c(-c2cc3ccccc3[nH]2)nc2ccccc21 (centres undefined)	-2	-1	·	·
Cc1onc(-c2ccccc2Cl)c1C(=O)NC(=S)NCCc1ccccc1	8.6*	-1	-9	97
O=c1[nH]c(CSc2ccccn2)nc2c1oc1ccccc12	7.8*	0	-1	103
CC[n+]1c(/C=C/N(C)c2ccccc2)oc2ccccc21	-3	4.7*	-9	138
Cc1ccccc1Cn1ccc(NC(=O)c2onc(C)c2Cl)n1	7.8*	0	-1	94
Cc1nn(-c2ccccc2)c(Cl)c1/C=N/Nc1nc2ccccc2[nH]1	7.9*	1	-1	89
CN(C)c1ccc(C=Nc2ccccc2C(N)=O)cc1	5	5.6*	-4	95
Cc1ccc(COn2c(-c3ccc(Cl)cc3)nc3ccc([N+](=O)[O-])cc32)cc1	8.2*	0	-5	91
COc1ccc(CN2CCN(c3cc(C)nc4c5c(C)cc(C)nc5nn34)CC2)cc1F	0	1	-3	94
Cc1cc(O)c(-c2cc(C(=O)NCc3ccc4c(c3)OCO4)[nH]n2)cc1C	-1	2	-14	59*
Cc1nn(-c2ccccc2)c(C)c1C=NNC(=O)CSc1nc2ccccc2n1C	-6	·	·	·
CCN(Cc1cn(Cc2ccccc2)nn1)S(=O)(=O)c1ccc(F)cc1Br	-4	·	·	·
O=C1OC(c2ccc(Br)cc2)=N/C1=C\N1CCCCC1	0	0	-4	98
